# Values joined by “and” are separate entries in the source; they are usually repeats but may differ in a detail not shown here. Identical values can stand only once. Records with an inconclusive call do not appear. Where a structure was tested more than once in an assay, its records may differ in their call. Active and inactive are the calls of the source. The calls were made as follows, unless noted: active = hit-call score of the fitted dose curve at least 0.9, where 1 is the maximum; inconclusive = response in the unintended direction; inactive = score below 0.9.
# How the values were obtained:
# [1] = target: rat Glutamate, AMPA Site (AMPA), Gria1 (gene 50592) (UniProt P19490); assay: NVS_LGIC_rAMPA: NovaScreen (NVS) Ligand-Gated Ion Channel Assay for rat Glutamate, AMPA Site (AMPA) (AID 2283324)
# Sequence of rat Glutamate, AMPA Site (AMPA), Gria1 (gene 50592) (P19490 whole entry, looked up): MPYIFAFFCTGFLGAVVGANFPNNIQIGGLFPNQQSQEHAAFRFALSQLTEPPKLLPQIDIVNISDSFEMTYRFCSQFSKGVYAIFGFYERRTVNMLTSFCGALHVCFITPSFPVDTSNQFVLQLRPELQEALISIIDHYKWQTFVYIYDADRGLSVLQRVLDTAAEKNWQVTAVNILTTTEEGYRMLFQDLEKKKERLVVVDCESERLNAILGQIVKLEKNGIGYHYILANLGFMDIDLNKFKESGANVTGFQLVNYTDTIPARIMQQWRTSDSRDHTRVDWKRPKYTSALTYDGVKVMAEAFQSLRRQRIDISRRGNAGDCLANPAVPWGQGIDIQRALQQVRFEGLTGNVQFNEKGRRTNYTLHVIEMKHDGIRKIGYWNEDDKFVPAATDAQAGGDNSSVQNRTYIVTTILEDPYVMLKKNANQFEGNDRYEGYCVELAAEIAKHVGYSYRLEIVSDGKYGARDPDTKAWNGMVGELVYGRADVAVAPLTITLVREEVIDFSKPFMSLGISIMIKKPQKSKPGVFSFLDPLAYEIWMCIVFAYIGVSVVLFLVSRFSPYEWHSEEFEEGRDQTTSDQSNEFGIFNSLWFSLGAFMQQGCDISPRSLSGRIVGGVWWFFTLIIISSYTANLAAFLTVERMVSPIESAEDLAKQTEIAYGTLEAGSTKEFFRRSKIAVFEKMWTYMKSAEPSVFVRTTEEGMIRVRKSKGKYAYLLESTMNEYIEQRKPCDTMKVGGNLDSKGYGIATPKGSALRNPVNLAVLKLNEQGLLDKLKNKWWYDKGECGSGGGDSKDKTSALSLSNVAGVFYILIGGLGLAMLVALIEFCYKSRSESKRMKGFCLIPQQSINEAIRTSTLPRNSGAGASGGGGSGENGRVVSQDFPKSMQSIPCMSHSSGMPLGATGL
# How it was run: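 Screening at 25 uM in duplicate preceded concentration series reaching 50 uM for qualifying compounds. Radioligand displacement on rat forebrain membranes, 1 h, filter-based scintillation readout; reduced binding relative to DMSO.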
# [2] = target: Glutamate receptor ionotropic, kainate 1 (Rattus norvegicus) (UniProt P22756); assay: NVS_IC_rKAR: NovaScreen (NVS) Ion Channel Assay for rat Kainic Acid Receptors (KAR) (AID 2283334; active = hit-call score of the fitted dose curve at least 0.9, where 1 is the maximum; inactive = score below 0.9)
# How it was run: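 Rat forebrain membrane preparation incubated 1 h with radioligand and test chemical; bound signal read by filtration and scintillation. Single-concentration screen at 25 uM, then concentration series to 50 uM maximum.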
# [3] = target: rat Glutamate, NMDA Agonist Site (GluNMDA), Grin1 (gene 24408) (UniProt P35439); assay: NVS_LGIC_rGluNMDA_Agonist: NovaScreen (NVS) Ligand-Gated Ion Channel Assay for rat Glutamate, NMDA Agonist Site (GluNMDA) (AID 2283327)
# How it was run: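 Radioligand displacement at the agonist site on rat forebrain membrane preparations, read by filter scintillation after 1 h. Chemicals were first run at 25 uM in duplicate; those passing threshold were titrated to a 50 uM maximum.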
# [4] = target: bovine Gamma-Aminobutyric Acid Type A Receptor Agonist (GABAR Agonist), GABRA1 (gene 780973) (UniProt P08219); assay: NVS_LGIC_bGABAR_Agonist: NovaScreen (NVS) Ligand-Gated Ion Channel Assay for bovine Gamma-Aminobutyric Acid Type A Receptor Agonist (GABAR Agonist) (AID 2283338)
# How it was run: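 Radioligand binding to bovine cerebellar membranes in agonist format, read by filter-based scintillation counting after 1 h. Primary screen in duplicate at 25 uM, with actives followed in concentration series. Gain of signal versus DMSO.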
# [5] = target: human Peripheral-type Benzodiazepine Receptor (PBR), TSPO (gene 706) (UniProt P30536); assay: NVS_MP_hPBR: NovaScreen (NVS) Membrane Protein Assay for human Peripheral-type Benzodiazepine Receptor (PBR) (AID 2283331);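 also: hits reduce radioligand binding relative to DMSO baseline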
# Sequence of human Peripheral-type Benzodiazepine Receptor (PBR), TSPO (gene 706) (P30536 whole entry, looked up): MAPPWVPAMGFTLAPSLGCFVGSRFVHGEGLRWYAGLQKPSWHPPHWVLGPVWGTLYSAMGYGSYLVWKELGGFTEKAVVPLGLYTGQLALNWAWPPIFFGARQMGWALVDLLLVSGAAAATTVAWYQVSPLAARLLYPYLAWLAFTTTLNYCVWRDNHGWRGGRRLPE
# How it was run: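 Cell-free radioligand displacement, human colonic membranes, 1 h exposure. Filter radiodetection read-out. Single-concentration duplicates (25 uM), then concentration-response for actives; DMSO negative control.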
# [6] = target: rat Peripheral-type Benzodiazepine Receptor (PBR), Tspo (gene 24230) (UniProt P16257); assay: NVS_MP_rPBR: NovaScreen (NVS) Membrane Protein Assay for rat Peripheral-type Benzodiazepine Receptor (PBR) (AID 2283335)
# Sequence of rat Peripheral-type Benzodiazepine Receptor (PBR), Tspo (gene 24230) (P16257 whole entry, looked up): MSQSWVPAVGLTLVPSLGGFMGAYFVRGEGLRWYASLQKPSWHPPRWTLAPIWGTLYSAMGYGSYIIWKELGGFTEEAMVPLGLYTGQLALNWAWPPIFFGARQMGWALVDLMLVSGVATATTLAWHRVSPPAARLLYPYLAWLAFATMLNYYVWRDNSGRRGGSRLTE
# How it was run: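 Single-concentration duplicate screening at 25 uM preceded concentration-series retesting of actives. Binding of a specific radioligand to rat kidney membrane PBR was read by filtration radiodetection after 1 h, with plate-wise positive and negative controls.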
# [7] = NVS_IC_rCaBTZCHL: NovaScreen (NVS) Ion Channel Assay for Calcium Channel, Type L, Benzothiazepine Site (CaBTZCHL) (AID 2283337)
# How it was run: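 Rat cortical membrane preparation, cell-free. Radioligand displaced by test chemical; 1.5 h incubation; filtration, scintillation count. DMSO = negative control/baseline. Primary: duplicate, 25 uM; secondary: concentration series.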
# [8] = test system: NCBI gene 100848466; assay: NVS_NR_bPR: NovaScreen (NVS) Nuclear Receptor Binding Assay for bovine Progextron Receptor (PR) (AID 2283343);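 as to AC50: actives lower bound radioligand signal below DMSO meaning displacement of the label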
# How it was run: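 Scintillation counts of bound radioligand were read 18 hours after chemical addition to membranes extracted from bovine uterus. Displacement was scored as loss of signal relative to DMSO controls. Screening began at 25 uM in duplicate.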
# [9] = target: human Constitutive Androstane Receptor (CAR), NR1I3 (gene 9970) (UniProt Q14994); assay: NVS_NR_hCAR_Agonist: NovaScreen (NVS) Nuclear Receptor Binding Assay for human Constitutive Androstane Receptor Agonism (CAR) (AID 2283328)
# Sequence of human Constitutive Androstane Receptor (CAR), NR1I3 (gene 9970) (Q14994 whole entry, looked up): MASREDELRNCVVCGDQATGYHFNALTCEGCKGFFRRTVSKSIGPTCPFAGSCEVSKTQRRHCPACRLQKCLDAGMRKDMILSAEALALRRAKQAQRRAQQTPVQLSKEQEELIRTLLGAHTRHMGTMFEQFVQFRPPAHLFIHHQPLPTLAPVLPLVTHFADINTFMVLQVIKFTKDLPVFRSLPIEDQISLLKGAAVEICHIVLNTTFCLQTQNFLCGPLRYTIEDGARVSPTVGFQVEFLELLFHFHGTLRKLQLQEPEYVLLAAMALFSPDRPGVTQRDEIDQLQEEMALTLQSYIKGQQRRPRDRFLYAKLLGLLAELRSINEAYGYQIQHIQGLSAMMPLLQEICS
# How it was run: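 Actives from a 25 uM duplicate screen were retested in singleton concentration series to 50 uM max. Biochemical TR-FRET assay on extracted CAR protein measured 1 h post-dose, with signal increase over DMSO control.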
# [10] = target: rat Gamma-Aminobutyric Acid Type A Receptor, Non-Selective (GABAR-NonSelective), Gabra1 (gene 29705) (UniProt P62813); assay: NVS_LGIC_rGABAR_NonSelective: NovaScreen (NVS) Ligand-Gated Ion Channel Assay for rat Gamma-Aminobutyric Acid Type A Receptor, Non-Selective (GABAR-NonSelective) (AID 2283326)
# Sequence of rat Gamma-Aminobutyric Acid Type A Receptor, Non-Selective (GABAR-NonSelective), Gabra1 (gene 29705) (P62813 whole entry, looked up): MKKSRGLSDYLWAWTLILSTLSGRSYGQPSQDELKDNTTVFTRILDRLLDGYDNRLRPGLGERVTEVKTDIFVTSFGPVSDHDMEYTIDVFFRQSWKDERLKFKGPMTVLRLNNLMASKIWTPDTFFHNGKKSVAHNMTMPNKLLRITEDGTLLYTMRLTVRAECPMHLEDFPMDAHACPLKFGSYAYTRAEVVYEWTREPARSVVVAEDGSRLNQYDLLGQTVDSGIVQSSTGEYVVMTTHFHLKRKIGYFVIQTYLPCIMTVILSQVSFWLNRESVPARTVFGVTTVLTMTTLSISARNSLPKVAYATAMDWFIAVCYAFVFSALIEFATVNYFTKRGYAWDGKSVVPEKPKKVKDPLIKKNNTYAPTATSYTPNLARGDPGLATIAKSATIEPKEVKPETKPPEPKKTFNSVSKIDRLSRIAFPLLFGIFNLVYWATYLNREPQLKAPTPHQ
# How it was run: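 Compounds were first screened in duplicate at 25 uM, with actives run as singleton concentration series (max 50 uM). Binding of a radioligand to rat whole-brain GABA-A preparation was measured by filtration and scintillation counting after 1 h, DMSO baseline.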
# [11] = target: Voltage-gated inwardly rectifying potassium channel KCNH2 (Homo sapiens) (UniProt Q12809); assay: NVS_IC_hKhERGCh: NovaScreen (NVS) Ion Channel Assay for human Potassium Channel ERG (KhERGCh) (AID 2283333)
# Sequence of Voltage-gated inwardly rectifying potassium channel KCNH2 (Homo sapiens) (Q12809 whole entry, looked up): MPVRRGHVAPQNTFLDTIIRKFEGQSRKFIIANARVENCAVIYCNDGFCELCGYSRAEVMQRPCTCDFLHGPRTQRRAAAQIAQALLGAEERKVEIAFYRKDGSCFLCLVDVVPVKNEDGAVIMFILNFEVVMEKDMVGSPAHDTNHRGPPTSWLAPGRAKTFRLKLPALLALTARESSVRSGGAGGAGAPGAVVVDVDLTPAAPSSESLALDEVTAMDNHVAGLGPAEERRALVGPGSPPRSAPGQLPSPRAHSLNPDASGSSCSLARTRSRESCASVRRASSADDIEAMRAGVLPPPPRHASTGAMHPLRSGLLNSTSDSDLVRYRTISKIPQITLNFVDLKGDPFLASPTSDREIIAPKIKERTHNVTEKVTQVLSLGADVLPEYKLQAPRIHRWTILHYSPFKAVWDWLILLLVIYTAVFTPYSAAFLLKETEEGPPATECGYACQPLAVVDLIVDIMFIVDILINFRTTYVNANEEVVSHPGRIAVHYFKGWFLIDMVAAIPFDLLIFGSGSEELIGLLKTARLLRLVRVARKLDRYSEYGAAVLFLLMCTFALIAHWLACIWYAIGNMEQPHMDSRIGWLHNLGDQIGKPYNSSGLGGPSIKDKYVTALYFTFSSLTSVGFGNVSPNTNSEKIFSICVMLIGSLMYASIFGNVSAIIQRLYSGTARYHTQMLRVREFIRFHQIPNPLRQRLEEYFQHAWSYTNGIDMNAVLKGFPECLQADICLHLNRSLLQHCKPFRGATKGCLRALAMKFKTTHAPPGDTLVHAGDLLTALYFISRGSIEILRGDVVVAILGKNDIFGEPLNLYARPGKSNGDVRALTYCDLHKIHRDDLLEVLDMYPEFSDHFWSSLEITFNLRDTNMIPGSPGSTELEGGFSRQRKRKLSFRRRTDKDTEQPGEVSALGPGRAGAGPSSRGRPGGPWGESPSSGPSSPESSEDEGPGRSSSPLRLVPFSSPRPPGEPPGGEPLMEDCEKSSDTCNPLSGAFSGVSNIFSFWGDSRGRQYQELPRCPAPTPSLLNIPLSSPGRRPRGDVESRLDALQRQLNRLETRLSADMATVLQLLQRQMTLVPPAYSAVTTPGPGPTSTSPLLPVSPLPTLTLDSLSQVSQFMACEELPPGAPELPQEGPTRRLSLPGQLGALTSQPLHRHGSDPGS
# How it was run: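 Membranes from CHO cells expressing human ERG; displacement of radioligand measured by filtration and scintillation after 0.75 h. Single-concentration duplicate screen at 25 uM, then concentration-response for actives; DMSO baseline.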
# [12] = target: Small conductance calcium-activated potassium channel protein 1 (Rattus norvegicus) (UniProt P70606); assay: NVS_IC_rKCaCh: NovaScreen (NVS) Ion Channel Assay for rat Potassium Channel, Ca2+ Act., VI (KCaCh) (AID 2283336)
# How it was run: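 Filter-based scintillation counting of radioligand bound to rat forebrain membrane preparations, measured 1 h after compound addition. Primary screen used 25 uM in duplicate, with concentration-response follow-up; signal decrease relative to DMSO marks activity.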
# [13] = target: rat Glutamate, MK-801 Agonist Site (GluNMDA_MK801), Grin1 (gene 24408) (UniProt P35439); assay: NVS_LGIC_rGluNMDA_MK801_Agonist: NovaScreen (NVS) Ligand-Gated Ion Channel Assay for rat Glutamate, MK-801 Agonist Site (GluNMDA_MK801) (AID 2283340)
# How it was run: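 Rat forebrain membrane preparation; MK-801-site radioligand binding read by filtration and scintillation after 1.5 h. Single-point 25 uM duplicate screen, followed by singleton concentration series to 50 uM max; DMSO baseline.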
# [14] = target: rat Glycine Receptor, Strychnine-sensitive (GlyRStrySens), Glra1 (gene 25674) (UniProt P07727); assay: NVS_LGIC_rGlyRStrySens: NovaScreen (NVS) Ligand-Gated Ion Channel Assay for rat Glycine Receptor, Strychnine-sensitive (GlyRStrySens) (AID 2283341)
# How it was run: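 Radioligand displacement on rat spinal cord membranes, 1 hr, filter scintillation read-out. Single-concentration duplicate screen at 25 uM; chemicals meeting threshold (e.g., 30% inhibition) rerun in concentration-response up to 50 uM. Loss of binding fitted versus DMSO.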
# [15] = test system: guinea pig Histamine Receptor (H2), gene 100729734; assay: NVS_GPCR_gH2: NovaScreen (NVS) G Protein-Coupled Receptor Assay for guinea pig Histamine Receptor (H2) (AID 2283342)
# How it was run: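 Guinea pig striatal membrane preparation with specific radioligand; bound counts measured by filtration and scintillation 1 h post-dosing, DMSO as baseline. Chemicals passing a 25 uM duplicate screen were titrated to a 50 uM maximum.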
# [16] = target: human Serotonin, 5-Hydroxytryptamine Receptor 3 (5HT3), HTR3A (gene 3359) (UniProt P46098); assay: NVS_LGIC_h5HT3: NovaScreen (NVS) Ligand-Gated Ion Channel Assay for human Serotonin, 5-Hydroxytryptamine Receptor 3 (5HT3) (AID 2283325)
# Sequence of human Serotonin, 5-Hydroxytryptamine Receptor 3 (5HT3), HTR3A (gene 3359) (P46098 whole entry, looked up): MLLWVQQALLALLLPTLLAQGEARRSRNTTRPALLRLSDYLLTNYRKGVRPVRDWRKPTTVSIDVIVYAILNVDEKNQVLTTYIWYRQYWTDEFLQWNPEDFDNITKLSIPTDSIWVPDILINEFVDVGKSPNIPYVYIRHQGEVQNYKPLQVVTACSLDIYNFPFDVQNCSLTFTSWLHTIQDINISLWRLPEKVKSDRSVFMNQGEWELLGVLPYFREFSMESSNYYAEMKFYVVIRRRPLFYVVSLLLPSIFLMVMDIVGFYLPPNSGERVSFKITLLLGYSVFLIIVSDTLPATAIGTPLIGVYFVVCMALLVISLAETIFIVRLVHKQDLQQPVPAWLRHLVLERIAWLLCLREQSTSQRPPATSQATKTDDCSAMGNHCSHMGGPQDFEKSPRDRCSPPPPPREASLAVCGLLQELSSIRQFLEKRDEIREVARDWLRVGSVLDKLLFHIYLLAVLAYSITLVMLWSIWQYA
# How it was run: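 Initially tested at 25 uM in duplicate, then up to 50 uM in concentration-response for actives, compounds competed with a radioligand for HEK293-derived human 5-HT3 receptor. Bound counts were measured by filtration and scintillation at 1 h; loss of signal versus DMSO.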
# [17] = target: human Constitutive Androstane Receptor (CAR), NR1I3 (gene 9970) (UniProt Q14994); assay: NVS_NR_hCAR_Antagonist: NovaScreen (NVS) Nuclear Receptor Binding Assay for human Constitutive Androstane Receptor Antagonism (CAR) (AID 2283344)
# How it was run: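 Single 25 uM duplicate primary screen, with concentration-series follow-up on actives. Cell-free binding format run in antagonist mode, TR-FRET signal taken 1 h post-dose; activity is signal loss relative to DMSO.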
# [18] = target: bovine Estrogen Receptor (ER), ESR1 (gene 407238) (UniProt P49884); assay: NVS_NR_bER: NovaScreen (NVS) Nuclear Receptor Binding Assay for bovine Estrogen Receptor (ER) (AID 2283345);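 also: actives lower the bound radioligand count which means they displace the ER ligand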
# Sequence of bovine Estrogen Receptor (ER), ESR1 (gene 407238) (P49884 whole entry, looked up): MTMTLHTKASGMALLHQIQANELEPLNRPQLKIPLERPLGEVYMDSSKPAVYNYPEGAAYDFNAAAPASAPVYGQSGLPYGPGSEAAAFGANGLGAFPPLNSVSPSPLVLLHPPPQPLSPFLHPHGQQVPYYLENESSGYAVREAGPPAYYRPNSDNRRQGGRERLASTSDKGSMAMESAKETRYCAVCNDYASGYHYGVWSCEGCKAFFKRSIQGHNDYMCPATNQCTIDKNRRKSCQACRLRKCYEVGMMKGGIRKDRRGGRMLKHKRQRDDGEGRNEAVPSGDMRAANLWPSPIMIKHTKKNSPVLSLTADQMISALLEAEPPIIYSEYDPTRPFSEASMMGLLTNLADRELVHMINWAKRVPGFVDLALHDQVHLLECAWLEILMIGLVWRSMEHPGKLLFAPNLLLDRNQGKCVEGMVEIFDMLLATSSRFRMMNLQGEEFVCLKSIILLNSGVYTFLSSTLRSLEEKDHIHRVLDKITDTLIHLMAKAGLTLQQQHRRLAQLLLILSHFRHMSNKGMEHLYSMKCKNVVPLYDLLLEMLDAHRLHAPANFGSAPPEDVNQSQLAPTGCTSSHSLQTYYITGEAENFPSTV
# How it was run: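 Displacement of a radioligand from estrogen receptor in bovine uterine membrane preparations; scintillation signal taken at 18 hours, DMSO as baseline. Single-concentration duplicates (25 uM) preceded concentration-response follow-up of actives.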
# [19] = target: rat Thyrotropin Releasing Hormone Receptor (TRH), Trhr (gene 25570) (UniProt Q01717); assay: NVS_GPCR_rTRH: NovaScreen (NVS) G Protein-Coupled Receptor Assay for rat Thyrotropin Releasing Hormone Receptor (TRH) (AID 2283329);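 also: hit means lower bound tracer signal versus DMSO baseline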
# Sequence of rat Thyrotropin Releasing Hormone Receptor (TRH), Trhr (gene 25570) (Q01717 whole entry, looked up): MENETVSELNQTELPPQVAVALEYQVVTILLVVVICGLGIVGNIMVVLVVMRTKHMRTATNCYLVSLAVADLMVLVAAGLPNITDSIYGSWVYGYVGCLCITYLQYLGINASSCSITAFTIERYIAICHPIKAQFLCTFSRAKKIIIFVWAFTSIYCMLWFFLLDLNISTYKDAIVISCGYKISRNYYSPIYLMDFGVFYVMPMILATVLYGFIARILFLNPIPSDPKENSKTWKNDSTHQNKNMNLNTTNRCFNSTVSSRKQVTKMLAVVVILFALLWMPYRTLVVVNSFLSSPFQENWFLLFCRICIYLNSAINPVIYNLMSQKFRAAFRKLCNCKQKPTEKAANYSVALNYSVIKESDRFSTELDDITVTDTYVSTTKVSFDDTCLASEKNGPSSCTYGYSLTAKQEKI
# How it was run: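 Competitive radioligand binding on rat forebrain membrane preparations, with filtration and scintillation readout after 4 h. Primary testing in duplicate at 25 uM; actives confirmed in concentration-response. DMSO defined baseline.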
smiles,measurement,setting,value
O=c1[nH]sc2ccccc12,outcome,[1],inactive
same,outcome,[2],inactive
O=C1O[C@H]([C@@H](O)CO)C(O)=C1O,outcome,[3],inactive
same,outcome,[4],inactive
CC/C(=C(/CC)c1ccc(O)cc1)c1ccc(O)cc1,outcome,[1],inactive
same,AC50,[5],202 nM (active) and 13.5 µM (active)
same,outcome,[5],inactive
same,AC50,[6],20.8 µM (active) and 25 µM (active) and 1.49 µM (active)
same,AC50,[7],12.4 µM (active)
same,AC50,[8],9.68 µM (active)
CCCCOC(=O)c1ccc(O)cc1,outcome,[1],inactive
same,outcome,[9],inactive
same,AC50,[5],19.6 µM (active) and 25 µM (active)
same,AC50,[6],3 µM (active) and 25 µM (active)
same,outcome,[8],inactive
COc1ccc2cc(S(=O)(=O)N[C@H](CC(=O)N[C@H](Cc3ccc(CN4[C@H](C)CCC[C@@H]4C)cc3)C(=O)N(C)C(C)C)c3ccc4c(c3)OCO4)ccc2c1,AC50,[10],11.2 µM (active)
same,AC50,[11],1.21 µM (active)
same,outcome,[12],inactive
same,AC50,[7],3.52 µM (active)
same,outcome,[13],inactive
same,AC50,[14],0.128 µM (active)
same,AC50,[15],20.5 µM (active)
COc1cccc([C@H](O)C2CCN(CCc3ccc(F)cc3)CC2)c1OC,outcome,[16],inactive
same,AC50,[7],1.35 µM (active)
same,AC50,[15],13.1 µM (active)
Cc1c2ccccc2c(C)c2c1ccc1ccccc12,outcome,[9],inactive
same,AC50,[5],14.6 µM (active)
same,AC50,[6],1.69 µM (active)
same,AC50,[8],9.4 µM (active)
same,outcome,[17],inactive
same,outcome,[18],inactive
O=C(O)Cn1c(=O)n(Cc2ccc(Br)cc2F)c(=O)c2ccc(Cl)cc21,outcome,[3],inactive
same,outcome,[5],inactive
O=C1c2ccccc2C(=O)N1CCc1noc(-c2ccc(CN3CCCCCC3)s2)n1,outcome,[19],inactive
same,outcome,[6],inactive
same,AC50,[7],7.22 µM (active)
same,AC50,[15],8.06 µM (active)
Cc1cc(F)ccc1-c1cc(N2CC[C@@H](O)[C@H]2CO)ncc1N(C)C(=O)C(C)(C)c1cc(C(F)(F)F)cc(C(F)(F)F)c1,outcome,[19],inactive
same,AC50,[11],7.95 µM (active)
same,outcome,[7],inactive
same,outcome,[15],inactive
same,AC50,[8],11.3 µM (active)
CCCCCc1ccc(N)cc1,outcome,[19],inactive
same,outcome,[18],inactive

# Reference: PubChem BioAssay (EPA / NIEHS)
